# Laboratory results taken from ChEMBL document CHEMBL3988442, “University of Dundee, Small-Polar-MMV Screening Library” (2021).
# In all, about 69,000 compounds went through this assay and about 1,000 (1.4%) showed an effect of 50% or more. For the sample, strong results were picked, then their nearest neighbours and some compounds at random.
# Tested on: Leishmania donovani
# Assay: Leishmania intramacrophage assay
# Assay type: functional, organism-based
# Parameters: scale not given: in the data most compounds retested in dose-response had high values
smiles,measurement,setting,value
O=C(NCCN1CCOCC1)c1cc(-c2ccccc2Cl)[nH]n1,Percent Effect,"30.3 µM, […]",-6.582%
CC(C)c1noc(CN2CCN(C(=O)c3ccncc3F)CC2)n1,Percent Effect,30 µM,25.95%
O=C1C(N2CCN(c3ccc(O)cc3)CC2)CCN1C1CCOCC1 (stereo not drawn),Percent Effect,"30.3 µM, […]",-7.233%
O=C(Nc1ccc(CC(=O)N2CCCC2)cc1)NC1CC1,Percent Effect,"30.3 µM, […]",15.08%
O=C(Nc1ccc(CC(=O)N2CCSCC2)cc1)NC1CCCC1,Percent Effect,"30.3 µM, […]",-9.117%
O=C(Nc1ccc(CC(=O)N2CCSCC2)cc1)NC1CC1,Percent Effect,"30.3 µM, […]",50.93%
O=C1[C@H]2CC[C@H](CN(C3CSCCSC3)C2)N1Cc1cscn1,Percent Effect,"30 µM, 30.03 µM",-11.37%
Cn1cc(CN2CCCC23CCN(Cc2nccn2C)CC3)cn1.O=C(O)C(F)(F)F.O=C(O)C(F)(F)F,Percent Effect,"30.3 µM, […]",22.67%
Cc1ccccc1N1CC2(CCN(Cc3nccn3C)C2)CC1=O.O=C(O)C(F)(F)F (stereo not drawn),Percent Effect,"30.3 µM, […]",-1.583%
CN1CC(=O)N(c2cnn(C)c2)CC12CCN(Cc1nccn1C)C2.O=C(O)C(F)(F)F.O=C(O)C(F)(F)F (stereo not drawn),Percent Effect,"30 µM, 30.03 µM",3.871%
Cn1cc(N2CC3(CCN(Cc4nccn4C)C3)CC2=O)cn1.O=C(O)C(F)(F)F (stereo not drawn),Percent Effect,"30.3 µM, […]",58.91%
Cc1ccc(N2CC3(CCN(Cc4nccn4C)C3)CC2=O)s1.O=C(O)C(F)(F)F (stereo not drawn),Percent Effect,"30.3 µM, […]",55.03%
Cc1cccc(N2CC3(CCN(Cc4nccn4C)C3)CC2=O)c1.O=C(O)C(F)(F)F (stereo not drawn),Percent Effect,"30.3 µM, […]",24.22%
Cn1ccc(CN2CCCC23CCN(Cc2nccn2C)CC3)n1.O=C(O)C(F)(F)F.O=C(O)C(F)(F)F,Percent Effect,"30.3 µM, […]",27.16%
Cn1ccnc1CN1CCC2(CC(=O)N(c3ccsc3)C2)C1.O=C(O)C(F)(F)F (stereo not drawn),Percent Effect,"30.3 µM, […]",19.56%
CN(C)CCN1CCCC12CCN(Cc1nccn1C)CC2.O=C(O)C(F)(F)F.O=C(O)C(F)(F)F.O=C(O)C(F)(F)F,Percent Effect,"30.3 µM, […]",52.43%
OC(COCc1ccccc1Cl)CN1CCC(c2ccn[nH]2)CC1 (stereo not drawn),Percent Effect,30 µM,17.67%
O=C(Cc1csc(-c2ccsc2)n1)N1CCN(c2cnccn2)CC1,Percent Effect,30 µM,8.045%
Cc1cc(C(=O)N2CCn3cc(CN(C)C)nc3C2)no1,Percent Effect,"30.3 µM, […]",18.85%
CC(O)CN1CCN(C(=O)c2ccn(-c3ccc(F)cc3)n2)CC1 (stereo not drawn),Percent Effect,"30.3 µM, […]",-32.18%
Cn1ccc(C(=O)N2CCC(Cc3cnc4[nH]ccc4c3)CC2)n1,Percent Effect,"30 µM, 30.03 µM",27.84%
CO[C@@H]1CC[C@@H](N(C)C(=O)COc2ccc(F)cc2)[C@H]1O,Percent Effect,"30 µM, 30.03 µM",-20.57%
CCc1nn(-c2cc(Oc3cc(C)ccc3C)ncn2)c(N)c1C#N,Percent Effect,"30.3 µM, […]",55.59%
CCc1nn(-c2cc(Oc3cc(C)ccc3C)nc(C)n2)c(N)c1C#N,Percent Effect,"30.3 µM, […]",18.36%
Cc1ccc(C)c(Oc2cc(-n3nc(C)c(C#N)c3N)nc(C)n2)c1,Percent Effect,"30.3 µM, […]",6.945%
NCC(=O)N1CCCC(O)(CN2CCN(c3ccccc3)CC2)CC1 (stereo not drawn),Percent Effect,"30.3 µM, […]",24.84%
CSCCCN1CCN(c2ccc(Cl)cn2)CC1,Percent Effect,"30.3 µM, […]",30.03%
CS(=O)(=O)CCN1CCN(c2ccc(Cl)cn2)CC1,Percent Effect,"30.3 µM, […]",0.04205%
Cc1nc(CN2CCN(Cc3nccn3C)CC2)no1,Percent Effect,"30 µM, 30.03 µM",11.72%
Cc1nc(CN2CCN(c3ccc(Cl)cn3)CC2)no1,Percent Effect,"30.3 µM, […]",51.54%
Clc1ccc(N2CCN(CCCN3CCCCC3)CC2)nc1,Percent Effect,"30.3 µM, […]",68.75%
Cc1nc(CNC(=O)N2CCN(c3ccc(Cl)cn3)CC2)no1,Percent Effect,"30.3 µM, […]",-6.718%
O=C(NCCNc1ccc(C(F)(F)F)cn1)c1ccc(Br)cc1F,Percent Effect,"30 µM, 30.03 µM",-32.97%
CN(Cc1cn[nH]c1-c1ccc(F)cc1)C(=O)CCC1CC1,Percent Effect,"30.3 µM, […]",-4.143%
CCn1cc(CN2CCC(C3CCN(C)CC3)CC2)cc1C#N,Percent Effect,"30.3 µM, […]",8.451%
COc1ccc(/C=C/CN2CCCC3(C2)CN(C)C(=O)O3)cc1 (stereo not drawn),Percent Effect,"30.3 µM, […]",14.77%
COC[C@@]12CC[C@@H](N3CCOCC3)C[C@H]1CCN(c1cc(C)ccn1)C2,Percent Effect,"30.3 µM, […]",28.55%
CCC(O)Cn1nc(-c2ccc(C(=O)O)cc2)cc1-c1ccc(F)cc1 (stereo not drawn),Percent Effect,"30.3 µM, […]",61.24%
CCC(O)Cn1nc(-c2ccc(C(=O)O)cc2)cc1-c1cccc(F)c1 (stereo not drawn),Percent Effect,"30.3 µM, […]",29.44%
CC(C)Cn1nc(-c2ccc(C(=O)O)cc2)cc1-c1ccc(F)cc1,Percent Effect,"30.3 µM, […]",41.19%
Fc1cccc(N2CCc3ncnc(C4CC4)c3CC2)c1,Percent Effect,"30.3 µM, […]",15.99%
COCCCN1C(=O)CC[C@H]2CN(Cc3cc4ccccc4o3)CC[C@H]21,Percent Effect,"30.3 µM, […]",10.23%
CCN1CCC(NC(=O)NC2CCOc3ccc(Br)cc32)CC1 (stereo not drawn),Percent Effect,"30.3 µM, […]",1.839%
CN1CC(c2ccccc2)CC2(CCN(Cc3ncc[nH]3)CC2)C1 (stereo not drawn),Percent Effect,"30.3 µM, […]",16.63%
CCN1CC(c2ccccc2)CC2(CCN(Cc3ncc[nH]3)CC2)C1 (stereo not drawn),Percent Effect,"30.3 µM, […]",35.04%
c1ccc(C2CN(C3CC3)CC3(CCN(Cc4ncc[nH]4)CC3)C2)cc1 (stereo not drawn),Percent Effect,"30.3 µM, […]",51.92%
Cc1ccc(F)c(OC2(C(=O)O)CCN(C(=O)C3CCCC3)CC2)c1,Percent Effect,"30.3 µM, […]",24.64%
CCOC(C)c1nc(CN2CCN(Cc3cccnc3)CC2)cs1 (stereo not drawn),Percent Effect,"30.3 µM, […]",14.45%
Cc1nc(CN2C[C@@H]3CN(c4ncc(F)cn4)C[C@@H]3C2=O)cs1.O=C(O)C(F)(F)F,Percent Effect,"30.3 µM, […]",0.4282%
CN1CCC(N(CCc2ccccc2)C(=O)c2ccoc2)CC1,Percent Effect,"30.3 µM, […]",23.03%
CN1CCC(N(CCc2ccccc2)C(=O)c2ccc(CO)cc2)CC1,Percent Effect,"30.3 µM, […]",30.31%
CN1CCC(N(CCc2ccccc2)C(=O)c2cc[nH]c2)CC1,Percent Effect,"30.3 µM, […]",69.36%
C[C@H]1C(=O)NC[C@H]2CN(Cc3cccc(F)c3)C[C@H]21.O=C(O)C(F)(F)F,Percent Effect,"30.3 µM, […]",4.969%
Cc1cc(CN(C)C(=O)C2CCCN(C(N)=O)C2)no1 (stereo not drawn),Percent Effect,"30.3 µM, […]",-0.7168%
Cn1ncc(NCc2cccc(F)c2)c(Cl)c1=O,Percent Effect,30 µM,13.08%
Cn1ncc(NCc2cc(F)cc(F)c2)c(Cl)c1=O,Percent Effect,"30 µM, 30.03 µM",2.406%
Cn1ncc(NCc2cccc(COC(C)(C)C)c2)c(Cl)c1=O,Percent Effect,"30 µM, 30.03 µM",51.11%
COc1ccc(CNc2cnn(C)c(=O)c2Cl)cc1,Percent Effect,30 µM,56.65%
COc1cccc(CNc2cnn(C)c(=O)c2Cl)c1,Percent Effect,"30 µM, 30.03 µM",34.79%
CC(C)OCc1cccc(CNc2cnn(C)c(=O)c2Cl)c1,Percent Effect,30 µM,21.9%
COc1ncccc1CN1CC[C@]2(C[C@@H](OCc3ccccn3)CO2)C1.O=C(O)C(F)(F)F.O=C(O)C(F)(F)F.O=C(O)C(F)(F)F,Percent Effect,"30.3 µM, […]",-3.573%
Nc1nnnn1NCc1cccc(Cl)c1Cl,Percent Effect,"30.3 µM, […]",4.224%
O=C(CCc1ccsc1)N1CCCC(n2cncn2)C1 (stereo not drawn),Percent Effect,30 µM,18.97%
Cc1nccn1C1CCCN(C(=O)c2cccc(OCC(N)=O)c2)C1 (stereo not drawn),Percent Effect,30 µM,14.8%
COc1nccnc1N1CCC2(CC1)[C@H](O)C[C@@H]2OCCN(C)C,Percent Effect,"30.3 µM, […]",13.35%
Cl.NC1CCc2nc(-c3ccncc3)nc(Nc3cccc(F)c3)c2C1 (stereo not drawn),Percent Effect,"30.3 µM, […]",64.39%
c1csc(CCNc2nc(-c3ccncc3)nc3c2CCNCC3)c1,Percent Effect,"30.3 µM, […]",9.747%
O=C(Nc1cccc(F)c1)NC1CCN(Cc2ccncc2)CC1,Percent Effect,"30.3 µM, […]",20.9%
c1cc(-c2nc3c(c(NCCn4ccnn4)n2)CCNCC3)ccn1,Percent Effect,"30.3 µM, […]",24.72%
Cc1sc2c(C3CCNCC3)nc(Nc3cccc(F)c3)n2c1C.Cl,Percent Effect,"30.3 µM, […]",-10.63%
CNC(=O)c1cccc(CN2CCC(N(C)Cc3noc(C)n3)C2)c1 (stereo not drawn),Percent Effect,"30.3 µM, […]",-22.53%
CNc1cc(C2CCCN(S(=O)(=O)c3cn[nH]c3)C2)ccn1 (stereo not drawn),Percent Effect,"30.3 µM, […]",9.494%
CCN1CCN(C2CCN(Cc3c(C)noc3C)CC2)C1=O,Percent Effect,"30 µM, 30.03 µM",32.64%
CN(C)c1nc(N)nc(CN2CCCC2c2cccs2)n1 (stereo not drawn),Percent Effect,"30.3 µM, […]",87.57%
CN(C)c1nc(N)nc(CN2CCCC2c2ccsc2)n1 (stereo not drawn),Percent Effect,"30.3 µM, […]",83.34%
Cc1nc(CN2CCCC2c2ccsc2)nc2ccccc12 (stereo not drawn),Percent Effect,"30 µM, 30.03 µM",47.19%
CCCc1noc(CN2CCCC2c2ccsc2)n1 (stereo not drawn),Percent Effect,"30 µM, 30.03 µM",16.77%
CN(C)c1nc(N)nc(CN2CCCC(c3ccccc3)CC2)n1 (stereo not drawn),Percent Effect,"30.3 µM, […]",6.795%
Cc1cccc(C2CCCN2Cc2nc(N)nc(N(C)C)n2)c1C (stereo not drawn),Percent Effect,"30.3 µM, […]",37.96%
OC1(CNCCc2csc(-c3cccnc3)n2)CCNC1 (stereo not drawn),Percent Effect,"30.3 µM, […]",17.55%
CN1CCn2c(-c3cccc(F)c3)cnc2C12CCN(CC1CC1)CC2.O=C(O)C(F)(F)F.O=C(O)C(F)(F)F.O=C(O)C(F)(F)F,Percent Effect,"30.3 µM, […]",7.679%
Cc1nc(-c2ccc(NCCc3ccc(O)cc3)nc2)[nH]c(=O)c1C,Percent Effect,"30.3 µM, […]",67.3%
Cc1nc(CCNc2ccc(-c3nc(C)c(C)c(=O)[nH]3)cn2)cs1,Percent Effect,"30.3 µM, […]",-24.43%
CCc1cc(=O)[nH]c(-c2ccc(NCCc3ccc(O)cc3)nc2)n1,Percent Effect,"30.3 µM, […]",10.3%
CCOCC1c2c(cnn2CC2CC2)CCN1C(=O)c1ccncn1.O=C(O)C(F)(F)F (stereo not drawn),Percent Effect,"30.3 µM, […]",-17.31%
Cc1c(C(=O)NS(=O)(=O)c2ccc(F)cc2)cnn1CC(C)C,Percent Effect,"30.3 µM, […]",-23.8%
CC(C)N1CCCN(c2nc(-c3cccnc3)nc3c2cnn3C)CC1,Percent Effect,"30.3 µM, […]",93.98%
Cn1ncc2c(N3CCS(=O)(=O)CC3)nc(-c3cccnc3)nc21,Percent Effect,"30.3 µM, […]",31.77%
Cn1ncc2c(N3CCC3)nc(-c3ccncc3)nc21,Percent Effect,"30.3 µM, […]",7.019%
COc1ccccc1-c1csc(NC(=O)N2CCN(C)CC2C)n1 (stereo not drawn),Percent Effect,"30.3 µM, […]",9.878%
CCc1ccccc1CN1CC[C@@]2(O)CCN(S(=O)(=O)N(C)C)C[C@H]2C1,Percent Effect,"30.3 µM, […]",-14.75%
CCN(C)S(=O)(=O)NCC1CCCN(Cc2ccccc2F)C1 (stereo not drawn),Percent Effect,"30.3 µM, […]",-11.05%
Nc1ncc(C(=O)N2CCN(c3nccs3)CC2)cc1Cl,Percent Effect,"30.3 µM, […]",-4.984%
O=C(c1cc(Cl)cc(Cl)c1)N1CCN(c2nccs2)CC1,Percent Effect,"30 µM, 30.03 µM",30.43%
O=C(c1ccc(O)c(Cl)c1)N1CCN(c2nccs2)CC1,Percent Effect,"30.3 µM, […]",64.57%
CN(Cc1ccccc1C(F)(F)F)C(C(N)=O)c1ccccc1 (stereo not drawn),Percent Effect,"30.3 µM, […]",68.32%
CN(Cc1ccccc1F)C(C(N)=O)c1ccccc1 (stereo not drawn),Percent Effect,"30.3 µM, […]",11.08%
CC(C(N)=O)N(C)Cc1ccccc1C(F)(F)F (stereo not drawn),Percent Effect,"30.3 µM, […]",-40.32%
